Values joined by “and” are separate entries in the source; they are usually repeats but may differ in a detail not shown here. Identical values can stand only once. Records with an inconclusive call do not appear. Some compounds were tested as several samples or in several runs, with calls that do not always agree. Active and inactive are the calls of the source. Calls come from the whole dose curve; as a rule, active = well fitted curve in the direction sought with a large enough effect; inconclusive = small, poorly fitted or top-dose-only effect, or another doubt; inactive = no such curve, though single readings can be large; an effect the other way counts as inactive or inconclusive.
Key:
[1] = molecular target: Rap guanine nucleotide exchange factor 3 (Homo sapiens) (UniProt O95398); assay: Confirmatory qHTS for antagonist of cAMP-regulated guanine nucleotide exchange factor 3 (EPAC1) (AID 1645880); note: nearly all actives have a fitted effect of over 55% in size; note: potency is the fitted concentration of half-maximal effect
Sequence of Rap guanine nucleotide exchange factor 3 (Homo sapiens) (O95398 whole entry, looked up): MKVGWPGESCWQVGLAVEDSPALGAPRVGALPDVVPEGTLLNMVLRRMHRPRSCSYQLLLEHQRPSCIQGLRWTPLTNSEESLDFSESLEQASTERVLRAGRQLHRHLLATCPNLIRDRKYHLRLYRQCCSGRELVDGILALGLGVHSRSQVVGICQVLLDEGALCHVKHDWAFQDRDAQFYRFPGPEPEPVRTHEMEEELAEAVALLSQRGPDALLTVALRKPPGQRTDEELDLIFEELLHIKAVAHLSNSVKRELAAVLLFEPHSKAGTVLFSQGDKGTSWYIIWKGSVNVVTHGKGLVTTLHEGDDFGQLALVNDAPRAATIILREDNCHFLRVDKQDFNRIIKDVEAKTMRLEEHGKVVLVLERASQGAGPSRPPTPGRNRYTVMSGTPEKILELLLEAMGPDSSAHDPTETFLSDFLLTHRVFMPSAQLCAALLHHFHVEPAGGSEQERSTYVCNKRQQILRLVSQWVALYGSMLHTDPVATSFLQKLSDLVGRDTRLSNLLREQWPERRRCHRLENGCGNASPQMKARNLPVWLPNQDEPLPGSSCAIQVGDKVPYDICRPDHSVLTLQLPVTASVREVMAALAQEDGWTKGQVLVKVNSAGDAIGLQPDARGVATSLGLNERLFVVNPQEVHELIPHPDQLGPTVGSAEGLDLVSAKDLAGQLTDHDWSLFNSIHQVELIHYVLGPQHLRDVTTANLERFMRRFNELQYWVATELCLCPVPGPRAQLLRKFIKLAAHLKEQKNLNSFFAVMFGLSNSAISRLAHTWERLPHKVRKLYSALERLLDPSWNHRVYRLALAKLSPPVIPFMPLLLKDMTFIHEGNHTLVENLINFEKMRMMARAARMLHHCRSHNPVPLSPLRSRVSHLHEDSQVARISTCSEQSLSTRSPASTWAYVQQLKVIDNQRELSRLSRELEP
Procedure, shortened: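 Nucleotide exchange uses 100 nM EPAC1, 250 nM RAP1B-BODIPY-GDP and 50 uM GDP, with compounds in a concentration-titration series. After 5 min at room temperature, fluorescence (480 nm ex/540 nm em) is read every 5 min for 30 min. Data are normalized to control ATA and DMSO.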

[2] = molecular target: Rap guanine nucleotide exchange factor 3 (Homo sapiens) (UniProt O95398); assay: Confirmatory qHTS for agonist of cAMP-regulated guanine nucleotide exchange factor 3 (EPAC1) (AID 1645881);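 note: EPAC1 catalysed release of BODIPY-GDP from Rap1B seen as fluorescence loss; 100% = effect of cAMP agonist control; nearly all actives have a fitted effect of over 75% in size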
[3] = molecular target: Rap guanine nucleotide exchange factor 4 (Homo sapiens) (UniProt Q8WZA2); assay: Confirmatory qHTS for agonist of cAMP-regulated guanine nucleotide exchange factor 4 (EPAC2) (AID 1645884);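 note: nucleotide exchange releases bodipy-GDP from Rap1 and this lowers its fluorescence; % is set by controls: 0 for no effect and ±100 for the full control effect; nearly all actives have a fitted effect of over 65% in size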
Sequence of Rap guanine nucleotide exchange factor 4 (Homo sapiens) (Q8WZA2 whole entry, looked up): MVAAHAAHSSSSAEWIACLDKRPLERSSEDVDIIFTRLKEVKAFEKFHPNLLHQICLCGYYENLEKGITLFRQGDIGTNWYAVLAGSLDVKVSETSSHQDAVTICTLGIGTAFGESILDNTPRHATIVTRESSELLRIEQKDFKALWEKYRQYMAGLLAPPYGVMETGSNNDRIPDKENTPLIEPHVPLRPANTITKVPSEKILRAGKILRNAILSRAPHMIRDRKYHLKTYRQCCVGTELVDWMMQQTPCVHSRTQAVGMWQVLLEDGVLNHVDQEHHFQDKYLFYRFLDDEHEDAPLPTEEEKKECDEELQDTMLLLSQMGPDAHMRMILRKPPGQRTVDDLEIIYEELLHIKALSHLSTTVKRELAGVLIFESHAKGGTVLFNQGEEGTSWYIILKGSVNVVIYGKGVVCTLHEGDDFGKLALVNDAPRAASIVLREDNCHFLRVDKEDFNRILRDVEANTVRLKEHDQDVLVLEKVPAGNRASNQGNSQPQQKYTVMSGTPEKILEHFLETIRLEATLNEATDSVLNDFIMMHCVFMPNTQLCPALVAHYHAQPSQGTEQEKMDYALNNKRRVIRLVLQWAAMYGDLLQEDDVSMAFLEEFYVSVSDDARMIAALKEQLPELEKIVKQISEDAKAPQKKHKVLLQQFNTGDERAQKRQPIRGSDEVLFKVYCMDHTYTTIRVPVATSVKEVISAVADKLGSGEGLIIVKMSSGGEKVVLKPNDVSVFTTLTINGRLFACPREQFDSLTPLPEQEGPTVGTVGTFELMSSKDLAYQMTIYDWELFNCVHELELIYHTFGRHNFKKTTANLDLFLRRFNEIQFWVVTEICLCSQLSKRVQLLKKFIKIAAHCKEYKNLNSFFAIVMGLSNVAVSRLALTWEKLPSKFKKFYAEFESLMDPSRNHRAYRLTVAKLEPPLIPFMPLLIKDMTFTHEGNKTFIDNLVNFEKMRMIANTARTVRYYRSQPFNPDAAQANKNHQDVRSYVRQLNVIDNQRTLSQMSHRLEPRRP

[4] = molecular target: Rap guanine nucleotide exchange factor 4 (Homo sapiens) (UniProt Q8WZA2); assay: Confirmatory qHTS for antagonist of cAMP-regulated guanine nucleotide exchange factor 4 (EPAC2) (AID 1645885); note: nearly all actives have a fitted effect of over 25% in size; note: potency is the fitted concentration of half-maximal effect; for activity change, negative = inhibition: % is set by controls: 0 for no effect and ±100 for the full control effect
[5] = molecular target: Rap guanine nucleotide exchange factor 3 (Homo sapiens) (UniProt O95398); assay: Counterscreen qHTS for antagonist of cAMP-regulated guanine nucleotide exchange factor 3 (EPAC1) (AID 1645888);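 note: fluorescence loss as bound BODIPY-GDP is released from Rap1B; % of control where 0% means no effect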
Procedure, shortened: (§1)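 Measured: fluorescence of BODIPY-GDP bound to Rap1B, which falls as exchange proceeds. Conditions include 50 uM competing GDP, 5 and 30 min reads, and a later cAMP challenge for antagonist detection.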

[6] = molecular target: Rap guanine nucleotide exchange factor 3 (Homo sapiens) (UniProt O95398); assay: Counterscreen qHTS for agonist of cAMP-regulated guanine nucleotide exchange factor 3 (EPAC1) (AID 1645889); note: nearly all actives have a fitted effect of over 40% in size; note: potency is the fitted concentration of half-maximal effect; for activation: % of control where 0% means no effect
Procedure, shortened: as §1

COC(=O)c1cc2sccc2n1Cc1ccc(F)cc1
inactive: Potency [1] | Potency [2] | Potency [3] | Potency [4] | Potency [5] | Potency [6]

CN(CCc1ccccn1)C(=O)Nc1ccc(F)cc1
inactive: Potency [1] | Potency [2] | Potency [3] | Potency [4] | Potency [5] | Potency [6]

CC(C)(C)c1cc(-c2csc(Nc3ccccc3)[n+]2Cc2ccc(C(=O)O)cc2)cc(C(C)(C)C)c1O
inactive: Potency [2] | Potency [3] | Potency [5] | Potency [6]
active: Potency [1] 67.5 µM | Potency [4] 84.9 µM

O=C(Nc1cccc(C(F)(F)F)c1)c1cccc(NS(=O)(=O)c2ccc(O)c(C(=O)O)c2)c1
inactive: Potency [2] | Potency [3] | Potency [4] | Potency [5] | Potency [6]
active: Potency [1] 60.1 µM

O=C(O)c1ccc(N/N=C/c2c(F)cccc2Cl)cc1
inactive: Potency [1] | Potency [2] | activation [3] 2.99% [at 17.1 µM, percent relative to cAMP agonist control] | Potency [4] | activity change, negative = inhibition [5] -2.2% [at 30.8 µM] | activation [6] 3.47% [at 30.8 µM]

O=C(COc1ccccc1Br)NCCC1=CCCCC1
inactive: Potency [1] | Potency [2] | activation [3] 11.2% [at 17.1 µM, percent relative to cAMP agonist control] | Potency [4] | activity change, negative = inhibition [5] -17.9% [at 30.8 µM] | activation [6] 20.5% [at 30.8 µM]

COc1ccc(C2c3c(-c4ccccc4O)n[nH]c3C(=O)N2Cc2ccco2)cc1 (stereo unspecified)
inactive and 37.9 µM (active): Potency [4]
inactive: Potency [1] | Potency [2] | Potency [3] | Potency [5] | Potency [6]

CN1C(=O)/C(=C\c2ccc(N(C)C)cc2)OC1=S
inactive: Potency [1] | Potency [2] | Potency [3] | Potency [4] | Potency [5]
active: Potency [6] 15.8 µM

CCOc1cc(/C=N/Nc2ccc(S(=O)(=O)Nc3ccccc3C(=O)O)cc2[N+](=O)[O-])cc(Cl)c1O
inactive: Potency [2] | Potency [3] | Potency [4] | Potency [5] | Potency [6]
active: Potency [1] 33.8 µM

COc1cc(CC(=O)Nc2ccccc2N2CCCCC2)cc(OC)c1OC
inactive: Potency [1] | Potency [2] | Potency [3] | Potency [4] | Potency [5] | Potency [6]

Cc1nn(-c2ccccc2)c(Cl)c1/C=C1\SC(=S)NC1=O
active: Potency [1] 12 µM
inactive: Potency [2] | Potency [3] | Potency [4] | Potency [5] | Potency [6]

CC1CC(C)CN(C(=O)c2cccc(S(=O)(=O)Nc3cc(C(F)(F)F)ccc3Cl)c2)C1 (stereo unspecified)
active: Potency [1] 13.5 µM
inactive: Potency [2] | Potency [3] | Potency [4] | Potency [5] | Potency [6]

CSCCC(NC(=O)c1ccc(Cl)cc1)C(=O)OCC(=O)NCc1ccco1 (stereo unspecified)
inactive: Potency [1] | Potency [2] | activation [3] 0.694% [at 17.1 µM, percent relative to cAMP agonist control] | Potency [4] | activity change, negative = inhibition [5] -13% [at 30.8 µM] | activation [6] -1.33% [at 30.8 µM]

O=S(=O)(NCc1ccccc1)c1ccc(S(=O)(=O)N(Cc2cccs2)CC2CCCO2)cc1 (stereo unspecified)
inactive: Potency [1] | Potency [2] | Potency [3] | Potency [4] | Potency [5] | Potency [6]

CN(C)c1ccc(/C=C/c2nc3ccccc3c(=O)n2-c2ccc(C(=O)O)cc2)cc1
active: Potency [1] 75.7 µM | Potency [4] 67.5 µM | Potency [6] 39.8 µM
inactive: Potency [2] | Potency [3] | Potency [5]

CCOc1c(O)ccc(/C=C2\SC(=S)NC2=O)c1[N+](=O)[O-]
inactive: Potency [2] | Potency [3] | Potency [4] | Potency [5] | Potency [6]
active: Potency [1] 37.9 µM

COc1ccccc1-n1c(-c2ccccc2)c[n+]2c1CCc1ccccc1-2
inactive: Potency [1] | Potency [2] | Potency [3] | Potency [4] | Potency [5] | Potency [6]

CC1(C(=O)NS(=O)(=O)c2ccc(Cl)s2)CCN1C(=O)C1(c2ccc(Cl)cc2)CCC1 (stereo unspecified)
active: Potency [1] 9.53 µM | Potency [4] 8.49 µM
inactive: Potency [2] | Potency [3] | Potency [5] | Potency [6]

Cc1ccc(S(=O)(=O)N2[C@@H](c3ccc(Cl)c(Cl)c3)C(C(=O)O)=C[C@H]2CC2CCCC2)cc1
inactive: Potency [2] | activation [3] 11.3% [at 17.1 µM, percent relative to cAMP agonist control] | Potency [4] | activity change, negative = inhibition [5] -8.49% [at 30.8 µM] | activation [6] 18.3% [at 30.8 µM]
active: Potency [1] 44.7 µM

Cc1ccc(NC(=O)COC(=O)Cn2c(C)csc2=O)c([N+](=O)[O-])c1
inactive: Potency [1] | Potency [2] | Potency [3] | Potency [4] | Potency [5] | Potency [6]

Cc1ccccc1-c1cc(C(=O)NCc2ccc3c(c2)OCO3)n(CC2CC(c3cccnc3)=NO2)n1 (stereo unspecified)
inactive: Potency [1] | Potency [2] | Potency [3] | Potency [4] | Potency [5] | Potency [6]

Reference: PubChem BioAssay (NCATS)
